Screening results deposited in PubChem BioAssay by The Scripps Research Institute Molecular Screening Center.
MITF inh – inhibitors of human MITF. actives 0.91% (n = 650,000). inhibition, % at 2.6 µM. AlphaScreen MITF homodimerization, bead proximity signal. O75030; in the data active = inhibition above about 50%;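 also: 0% = vehicle wells with protein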
Target sequence (O75030 whole entry, looked up): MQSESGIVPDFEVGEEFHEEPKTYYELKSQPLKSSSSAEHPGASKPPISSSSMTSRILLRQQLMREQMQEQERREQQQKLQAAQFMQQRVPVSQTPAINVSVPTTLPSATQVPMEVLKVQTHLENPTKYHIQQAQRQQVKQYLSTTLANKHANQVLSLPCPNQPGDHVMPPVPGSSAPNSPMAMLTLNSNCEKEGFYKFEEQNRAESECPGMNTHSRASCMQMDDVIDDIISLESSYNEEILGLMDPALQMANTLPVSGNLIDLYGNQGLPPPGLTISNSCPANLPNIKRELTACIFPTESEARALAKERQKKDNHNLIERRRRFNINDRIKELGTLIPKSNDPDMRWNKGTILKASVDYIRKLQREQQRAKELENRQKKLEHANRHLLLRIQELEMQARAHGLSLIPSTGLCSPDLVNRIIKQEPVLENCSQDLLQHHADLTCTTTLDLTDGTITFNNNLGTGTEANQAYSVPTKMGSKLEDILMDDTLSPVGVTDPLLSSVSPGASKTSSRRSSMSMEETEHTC
FBW7 activator – human FBW7 E3 ligase activation, primary screen | actives 0.13% (n = 650,000) | normalized activity (activation), % at 26.1 µM | AlphaScreen FBW7–phospho-cyclin E peptide binding, activator screen | Q969H0 | AID 1259310; in the data active = normalized activity above about 1.9%;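 also: purified mutant Fbw7 with reduced substrate affinity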
GPR151 activ – human GPR151 activation; AID 1508602; PathHunter beta-arrestin GPR151 cells, luminescence; actives 1% (n = 650,000); activation, % at 11.2 µM; in the data active = activation above about 4.9%;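 also: 0% = median of compound wells and 100% = cells with positive control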
TEAD-YAP block – TEAD-YAP interaction inhibition; HEK-TIYL cells, TEAD-Gal4/YAP UAS-luciferase luminescence; actives 1.4% (n = 640,000); inhibition, % at 9.12 µM; in the data active = inhibition above about 32%;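 also: 0% = median of test compound wells and 100% = reference inhibitor wells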
Starred values were filed as active, the others as inactive. In the library only some 3.4% were active in any assay of this set; here they are far more common.

SMILES | MITF inh | FBW7 activator | GPR151 activ | TEAD-YAP block
COc1ccc(CCNC(=O)c2ccc3nc(Nc4ccc(-n5ccnc5)cc4)sc3c2)cc1 | 11 | 0 | 2 | 62*
O=C1NC(=O)N(c2cccc(F)c2)C(=O)/C1=C\C=C\c1ccco1 | 27 | 0 | 0 | -3
Nc1ccn([C@@H]2O[C@H](CO)[C@@H](O)C2O)c(=O)n1 (some centres undefined) | -15 | 0 | -2 | -30
Cc1ccc(C(=O)COC(=O)c2ccccc2[N+](=O)[O-])cc1C | 19 | 0 | -4 | 49*
CCOC(=O)c1ccc(Oc2nc(NC)nc(OC)n2)cc1 | 14 | 1.9* | -1 | 0
c1ccc(-n2cnc3c(NCc4nc5ccccc5[nH]4)nc(Nc4ccccn4)nc32)cc1 | -3 | 0 | -1 | 53*
CC(C)CC(=O)Nc1nc2ccc(S(=O)(=O)N3CCCCC3)cc2s1 | 0 | 0 | 1 | 52*
CCOC(=O)c1ccc(N/C=C/C(=O)c2ccc(Br)cc2)cc1 | -3 | 0 | 2 | -10
COCC1=C(C(=O)OC)C(c2ccc(OC)cc2)n2ncnc2N1 (centres undefined) | 3 | 0 | 2 | 8
COc1ccc(OC)c(C2C=C(c3cccnc3)Nc3ncnn32)c1 (centres undefined) | -4 | 0 | -1 | 22
COc1cccc(CN(CCN(C)C)C(=O)c2cnc3ccc(-c4cn[nH]c4)cn23)c1 | 1 | 0 | 1 | 45*
Cc1ccc(C(=O)Nc2ccc(Sc3ccccc3)cc2)cc1S(=O)(=O)N1CCOCC1 | 16 | 0 | 0 | 36*
COc1cc(N2CCOCC2)ccc1Nc1cc(NCc2ccccc2)c(C(F)(F)F)cn1 | 10 | 0 | -1 | -1
Clc1ccc2nc(-c3ccccc3)cn2c1 | 12 | 0 | -9 | 77*
COc1cccc(/C=N/Nc2cc(-n3cc(C)cn3)ncn2)c1O | 73* | 0 | -2 | 88*
CC1CCC(=NNc2nc3ccccc3[nH]2)CC1 (centres undefined) | 42 | 0 | 1 | -20
COc1cccc(CNC(=O)c2ccc3nc(-c4ccc(C)cc4)c(-c4ccc(C)cc4)nc3c2)c1 | -5 | 0 | 0 | 4
CC(C)(C)C1=NN(CC(=O)N2CCNC(=O)C2)C(=O)c2cc3ccccc3n2C1 | 5 | 0 | 1 | 3
C/C(=N\NC(=O)CN(c1ccccc1Br)S(C)(=O)=O)c1cccs1 | 10 | 1 | 0 | 9
Cc1cc(C(=O)COC(=O)c2cccc(N(C)C)c2)c(C)n1CC1CCCO1 (centres undefined) | 20 | 0 | 0 | 38*
COc1cccc(/C=N\NC(=O)c2n[nH]c3c2CCC3)c1 | 9 | 0 | -1 | 36*
COc1ccc(NC(=S)NCC(c2ccco2)N2CCCC2)cc1 (centres undefined) | 6 | 0 | -1 | 2
O=C(O)c1ccc(NC(=O)c2ccc(Cl)cc2Cl)cc1 | -19 | 0 | 2 | 45*
CC1(C)CC(=O)C2=C(C1)N(c1cccc(Cl)c1Cl)C1=C(C(=O)CC(C)(C)C1)C2c1cccc(Cl)c1 | -3 | 0 | -1 | -2
COc1ccc(-c2nc(NC3CCN(Cc4ccccc4)CC3)c3ncn(-c4ccsc4)c3n2)cc1 | 10 | 0 | 0 | 0
SMILES | MITF inh | FBW7 activator | GPR151 activ | TEAD-YAP block
COc1ccc(C(=O)Nc2cc(C)ccc2O)c(OC)c1 | 6 | 0 | 1 | -52
Cc1ccccc1OCC(=O)Nc1cccc(NC(=O)COc2ccccc2C)n1 | 13 | 0 | 0 | -4
Cc1ncn(-c2ccc(Nc3nccc(-c4cc(C#N)cc(NC(C)C)c4)n3)cc2)n1 | 13 | 0 | 1 | 10
Oc1c(Br)cc(Br)c2cccnc12 | 21 | 0 | 0 | 8
COC(=O)NNC(=S)Nc1ccc(Br)cc1 | 18 | 0 | 3 | 6
CCCCCCN1C2=NCCCN2c2ccccc21 | 8 | 1 | -1 | 36*
CC(C)(C)c1ccc(OCC(=O)Nc2ccc(O)c(-c3nc4ccccc4o3)c2)cc1 | -3 | 0 | 0 | 7
Cc1cc(Nc2ccc3c(c2)OCO3)nc(Nc2nccc3ccccc23)n1 | 2 | 0 | 0 | 35*
CS(=O)(=O)C1=NSC2=NC(=O)/C(=C\c3ccc(Br)o3)C(=N)N21 | 74* | -2 | -1 | 12
O=C1CCCC2=C1C(c1cccc(F)c1)NC(=S)N2 (centres undefined) | -2 | 0 | 0 | -3
CCCCCCc1nnc(NC(=O)CCc2ccccc2)s1 | 18 | 0 | 0 | -6
O=C(OCC(=O)c1cc(F)ccc1F)c1ccccc1O | 0 | 0 | 0 | -25
CC[n+]1c(/C=C/c2ccc(OC)c(OC)c2)ccc2ccccc21 | 15 | 1 | 1 | 59*
O=C(CC1S/C(=N/N=C2\CSC(=O)N2)NC1=O)Nc1ccc(Cl)cc1 (centres undefined) | 49 | 0 | 1 | 5
NNC(=O)/C(=C/c1cccs1)NC(=O)c1ccccc1 | 0 | 0 | -1 | 47*
CCOc1ccc(S(=O)(=O)N2c3ccc(F)cc3CCC2C)c2cccnc12 (centres undefined) | 2 | 0 | 0 | 50*
